APE1 inh-1 – APE1 (human) endonuclease inhibition. Potency, µM (titrated, usually from 65.8 µM), inactives show at the highest dose activity change, negative = inhibition, most hits filed as inhibitors. recombinant APE1, TAMRA/BHQ-2 abasic DNA cleavage fluorescence. 350,000 tested, 0.35% active;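 also: plate controls were vehicle for no effect and reference inhibitor for full effect; nearly all actives have a fitted effect of over 55% in size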
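Substrate: short duplex with […] THF abasic site, 5'-TAMRA and 3'-BHQ-2, 50 nM final. APE1 at 0.75 nM, preincubated 15 min RT with compound. Fluorescence increase from first to third read measured activity.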
BLM inh – inhibitors of human Bloom syndrome helicase BLM | P54132 | recombinant BLM DNA unwinding, fluorescence dequenching | Potency, µM (highest dose often 56.1 µM), for inactives: at the highest dose activity change, negative = inhibition, usual class: inhibitors | 350,000 tested, 0.2% active | AID 2528;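 also: plate controls were vehicle for no effect and no enzyme for full effect; nearly all actives have a fitted effect of over 35% in size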
WRN helicase inh – inhibitors of human WRN helicase | Q14191 | Potency, µM (top dose mostly 114 µM), inactives show at the highest dose activity change, negative = inhibition, usual class: inhibitors | 360,000 tested, 0.46% active | AID 651768 | WRN helicase unwinding, fluorescent forked duplex, kinetic; also: nearly all actives have a fitted effect of over 55% in size
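WRN at 20 nM final was preincubated with compound for 15 min at room temperature; reaction started with 100 nM forked duplex oligonucleotide carrying fluorophore and quencher plus 2 mM ATP (final). Unwinding followed kinetically by red fluorescence (ex 525/em 598 nm).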
TexasRed fluor – alters Texas Red total fluorescence, flagging assay interference | TRb/SRC2 Texas Red total fluorescence interference | 280,000 tested, 0.29% active | Potency, µM (top dose mostly 106 µM), inactives show at the top dose fluorescence change, negative = quenching | AID 1479; active = well fitted curve in either direction with a large enough effect; inconclusive = small, poorly fitted or top-dose-only effect
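Flags fluorescent or light-absorbing compounds by total fluorescence, S + 2P, at 555 nm excitation and 632 nm emission. Mixture: 20 nM Texas Red SRC2 peptide, 0.6 uM human TRb LBD, 1 uM T3, 5% DMSO; compound exposure 5 h at ambient temperature.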
TRb-SRC2 inh – disrupts binding of human TR beta to SRC2 | P10828 | TRbeta-SRC2 peptide binding, fluorescence polarization; receptor liganded with 1 µM T3 | Potency, µM (series often up to 106 µM), for the others: top-dose activity change, negative = inhibition, actives largely listed as inhibitors | 280,000 tested, 0.065% active;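 also: plate controls were bound peptide for no effect and peptide without receptor for full effect; nearly all actives have a fitted effect of over 50% in size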
Target sequence (P10828 whole entry, looked up): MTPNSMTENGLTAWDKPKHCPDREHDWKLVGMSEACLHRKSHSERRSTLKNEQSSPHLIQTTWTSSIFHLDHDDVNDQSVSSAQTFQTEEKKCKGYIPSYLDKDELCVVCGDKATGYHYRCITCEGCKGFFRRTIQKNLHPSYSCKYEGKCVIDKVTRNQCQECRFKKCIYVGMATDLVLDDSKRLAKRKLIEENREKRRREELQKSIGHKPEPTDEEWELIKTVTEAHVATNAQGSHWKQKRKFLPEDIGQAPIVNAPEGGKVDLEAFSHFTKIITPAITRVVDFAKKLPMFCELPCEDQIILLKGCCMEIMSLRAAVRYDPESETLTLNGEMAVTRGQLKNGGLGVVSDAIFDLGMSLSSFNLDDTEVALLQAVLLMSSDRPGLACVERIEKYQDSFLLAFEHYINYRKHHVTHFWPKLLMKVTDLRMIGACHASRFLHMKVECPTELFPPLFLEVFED
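Each compound concentration gave % activity, normalized to unbound and bound Texas Red SRC2 controls, from polarization read after 5 hr ambient incubation with T3-loaded human TRb LBD.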
RECQ1 inh – RECQ1 (human) helicase inhibition. RECQ1 DNA unwinding, red fluorescence kinetic read. Potency, µM (highest dose often 57.3 µM), for the others: top-dose activity, negative = inhibition, usual class: inhibitors. 240,000 tested, 0.54% active;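 also: plate controls were vehicle for no effect and no enzyme for full effect; nearly all actives have a fitted effect of over 30% in size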
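RECQ1T1 50 nM; forked duplex (20 bp + 30-nt ss tails) 200 nM, ATP 2 mM final; pH 8.0, 2 mM MgCl2, 2.5 ug/ml poly(dI-dC); 15 min compound preincubation; discontinuous kinetic read over 2 h at RT.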
DNA dye displace – DNA dye displacement counter-screen activity | DNA fluorescent dye displacement counterscreen, fluorescence | AID 2564 | shares compounds with APE1 inh-1 | Potency, µM (series often up to 28.5 µM), for the others: top-dose activity change, negative = inhibition, hits mostly inhibitors | 480 tested, 7% active;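 also: loss of thiazole orange fluorescence as the dye is displaced from duplex DNA; 0% = ThO with dsDNA and no compound and -100% = ThO without dsDNA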
Endo IV inh – Endo IV (E. coli) inhibition counter-screen | shares compounds with APE1 inh-1 | E. coli Endo IV, fluorogenic AP-site DNA cleavage | Potency, µM (titrated, usually from 27.1 µM), for inactives: at the highest dose activity change, negative = inhibition, hits mostly inhibitors | 560 tested, 4% active | AID 2565;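 also: plate controls were uninhibited enzyme wells for no effect and no enzyme buffer wells for full effect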
APE1 inh-2 – APE1 (human) endonuclease inhibition, confirmation; 750 tested, 44% active; Potency, µM (top dose mostly 57.1 µM), for inactives: at the highest dose activity change, negative = inhibition, actives largely listed as inhibitors; purified APE1, fluorogenic abasic-site DNA cleavage; shares compounds with APE1 inh-1; also: nearly all actives have a fitted effect of over 30% in size
APE1 FP inh – APE1 (human) DNA binding inhibition, fluorescence polarization; 480 tested, 7% active; shares compounds with APE1 inh-1; Potency, µM (doses to about 28.5 µM), for inactives: top-dose activity, negative = inhibition, most hits filed as inhibitors; APE1 binding to TAMRA-labelled double-stranded DNA, fluorescence polarization displacement; AID 2573
An asterisk follows results filed as active; i = inactive; ? = inconclusive; . = not tested or not shown; ! = a repeat was not active; [ ] = remark or other dose. Shown are actives, neighbours in structure and some others; about 0.91% of the full set was active somewhere. Unless noted, calls follow the shape of the dose curve; as a rule, active = well fitted curve in the direction sought with a large enough effect; inconclusive = small, poorly fitted or top-dose-only effect, or another doubt; inactive = no such curve, though single readings can be large; an effect the other way counts as inactive or inconclusive. Unless noted, % is scaled to controls: 0 for no effect and ±100 for the full control effect; potency is read from the fitted curve at half-maximal effect.

SMILES | APE1 inh-1 | BLM inh | WRN helicase inh | TexasRed fluor | TRb-SRC2 inh | RECQ1 inh | DNA dye displace | Endo IV inh | APE1 inh-2 | APE1 FP inh
O=c1c(OC2OC(CO)C(O)C(O)C2OC2OC(CO)C(O)C(O)C2O)c(-c2ccc(O)cc2)oc2cc(O)cc(O)c12 (stereo unspecified) | 8.9µM* | -20% | -10%[11.6 µM] | 0% | 0% | 10µM* | 1% | 12% | ? | -42%
O=Cc1ccccc1Cl | 0% | . | . | -2% | 1% | -3% | . | . | . | .
O=C(O)c1ccc(COc2ccc3c4c(c(=O)oc3c2)CCC4)o1 | ? | -12% | ? | -1% | 1% | i | -17% | 5% | 13µM* | ?
COc1ccc(-c2ccc(SCC(=O)Nc3nccs3)nn2)cc1OC | 10% | 0% | -26% | -4% | 0% | i | . | . | 40µM* | .
O=C(OCCSCCOC(=O)C1CC=CCC1)C1CC=CCC1 (stereo unspecified) | . | . | -13% | . | . | . | . | . | . | .
O=C(C1COc2ccccc2O1)N1CCCC1 (stereo unspecified) | 1% | -4% | 7% | 2% | 10% | -4% | . | . | . | .
CCN(CC)c1ccc(-c2nnc(SCC(=O)Nc3ccccc3C#N)n2-c2ccccc2)cc1 | ? | -12% | -9% | -2% | 2% | -20% | 4% | ? | ? | 9%
O=C(CSc1nc(NS(=O)(=O)c2ccccc2)cc(=O)[nH]1)Nc1cccc(C(F)(F)F)c1 | -12% | -8% | -16% | . | . | . | . | . | . | .
O=c1cnc2cnc(Oc3ccccc3)nc2n1Cc1cccs1 | 1% | -4% | . | . | . | -4% | . | . | . | .
CCOC(=O)c1ccccc1NC(=O)c1c2c(nc3ccccc13)C(=O)N(C1CCCCC1)C2 | . | 0% | . | 0% | -5% | . | . | . | . | .
Cc1cc(=O)n2nc(-c3ccccc3)sc2n1 | 24% | 6% | -6% | 2% | -22% | -9% | . | . | . | .
O=C1CCCC(O)=C1N=Nc1cccc(C(=O)O)c1 | 10µM* | -2% | ? | 3% | -27% | 32µM* | 0% | 79% | 13µM* | -14%
CCN(CC)c1ccc(C(=C2C=CC(=[N+](CC)Cc3cccc(S(=O)(=O)[O-])c3)C=C2)c2ccc(N(CC)Cc3cccc(S(=O)(=O)O)c3)cc2)cc1 | ? | 25µM* | . | 11µM*[fluorescent] | 11µM* | 4µM* | ? | 28µM* | 22µM* | 25µM*
C=CCn1c(COc2cccc(C)c2)nnc1SCC(=O)NC(=O)NCc1ccco1 | ? | -29% | -8%[11.6 µM] | -3% | -12% | -20% | -7% | 0% | ? | -23%
Cc1ccc2c(c1)sc1nc(-c3cc4cc(Cl)ccc4oc3=O)cn12 | . | -3% | . | -2% | 4% | . | . | . | . | .

Bioassay records (PubChem)
